Hits are enriched below; roughly 2.2% of the tested compounds scored in any of these assays.
PAX8 inh HTS = inhibitors of PAX8 transcriptional activity in RMG-I cells. 360,000 tested, 1.2% active. RMG-I TPO-luciferase reporter, SteadyGlo, 24 h. inhibition, % at 12.6 µM;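 active = mean replicate inhibition at least 60% with every replicate also reaching 60%; inconclusive = only one of the two criteria is met; inactive = mean below 60% and not all replicates reaching 60%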;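 note: luciferase light reporting Pax8 driven TPO promoter activity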
LMP1 NFkB inh = inhibitors of Epstein-Barr LMP1-induced NF-kappaB reporter; LMP1-induced NF-kappaB luciferase reporter cells, luminescence; inhibition, % at 12.5 µM; 350,000 tested, 0.69% active; in the data active = inhibition above about 41%; inconclusive = no clear call, values can overlap the other calls
PGC1a acetyl inh = modulators of PGC1a acetylation; inhibition, % at 15.6 µM; 350,000 tested, 0.17% active; U2OS PGC1a acetylation, AlphaScreen anti-acetyl-lysine; with virally co-expressed GCN5 acetyltransferase;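 active = every replicate shows inhibition of at least 40%; inconclusive = mean inhibition at least 40% but some replicate below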
TRPM1 prom inh = reduces MITF-dependent TRPM1 promoter luciferase signal; inhibition, % at 12.5 µM; SK-MEL-5 TRPM1 promoter luciferase, 24 h; 330,000 tested, 0.83% active; AID 488899;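 active = mean inhibition across replicates of 60% or more, whatever share of single replicates reaches that level; inconclusive = some that reach 60%, reason not given; inactive = mean inhibition across replicates below 60%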
EWS-Fli inh = inhibitors of EWS/Fli oncoprotein transcriptional activity; A673 NR0B1-luciferase reporter, viability-normalised; inhibition, % at 12.6 µM; 350,000 tested, 0.67% active;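 active = mean inhibition of at least 50% after viability correction, with every replicate also passing that limit; inconclusive = mean reaches 50% but only one of two replicates passes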;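 note: firefly luciferase signal divided by Alamar Blue viability fluorescence both relative to DMSO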
LGR2 antag = blocks bursicon-induced cAMP signaling via Drosophila LGR2; HEK293 LGR2, CRE-luciferase, bursicon-stimulated, 4 h; inhibition, % at 9.99 µM; 380,000 tested, 0.35% active;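 active = drop in luminescence signal, shown as inhibition above about 50% in the replicate tests, limit read from the data, passing the limit was not always enough; inconclusive = probably only some replicates passing the limit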;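 note: agonist challenge used bursicon conditioned medium at about half maximal strength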
A number is an active result; n = inactive; u = inconclusive; x = no result shown.

SMILES	PAX8 inh HTS	LMP1 NFkB inh	PGC1a acetyl inh	TRPM1 prom inh	EWS-Fli inh	LGR2 antag
Nc1ccccc1SC1CC(=O)N(c2ccccc2Cl)C1=O (configuration not stated)	n	46.8	x	n	n	n
CCOC(=O)CC/C(C)=N\N=C1\SC(CC(=O)O)C(=O)N1c1ccccc1 (configuration not stated)	n	44.1	n	n	n	n
C#CCOCCOCCOCCNc1nc(N2CCN(C(=O)CCCCCCCCCCNC(=O)[C@@H](CCSC)n3cc(CCO)nn3)CC2)nc(N2CCN(C(=O)CCCCCCCCCCNC(=O)[C@H]([C@@H](C)CC)n3cc(CCCCN=C(N)N)nn3)CC2)n1	x	n	x	62.7	x	x
COc1ccc2nc(SCC(=O)NC3CCCC3)c(C)cc2c1	n	n	n	n	55.1	n
C[C@H]1CCCCO[C@H](CN(C)S(=O)(=O)c2ccc(Cl)cc2)[C@@H](C)CN([C@@H](C)CO)C(=O)c2cc(NS(=O)(=O)c3cccs3)ccc2O1	68	x	n	x	n	n
C/C(=N\NC(=O)c1cccc2ccccc12)c1ccccn1	65	n	n	76	n	n
COc1ccccc1-c1cn(CC[C@H]2CC[C@H](NC(=O)C3CC3)[C@@H](CO)O2)nn1	n	x	n	x	n	n
O=C1CN(S(=O)(=O)c2ccccc2)C[C@@H]2[C@@H](c3ccc(Br)cc3)[C@@H](CO)N12	n	x	n	x	n	n
O=C(COc1ccc2c(c1)CCC2)Nc1ccccn1	n	n	n	n	n	74
OC[C@@H]1[C@@H](c2ccc(/C=C/c3ccccc3)cc2)[C@@H]2CN(Cc3ccncc3)CCCCN12	n	x	n	x	n	n
CC(=O)N(Cc1ccc(F)cc1)C1=C(NCCc2ccccc2)C(=O)c2ccccc2C1=O	104.8	75.8	u	104.0	x	x
CC(C(=O)O)c1ccc(N2Cc3ccccc3C2=O)cc1 (configuration not stated)	n	n	n	n	51	x
O=C(NCC1CC1)[C@@H]1[C@@H](CO)[C@@H]2Cn3c(cccc3=O)[C@@H]2N1Cc1cncnc1	x	x	x	x	n	n
COc1ccc(CNC(=O)COC(=O)[C@@H]2CCCN2C(=O)c2cccs2)cc1	n	44.6	n	n	n	n
C[C@@H]1CCCCO[C@H](CN(C)C)[C@@H](C)CN([C@@H](C)CO)C(=O)c2cc(NC(=O)c3ccccc3)ccc2O1	n	x	n	x	n	n
C[C@@H]1CN([C@@H](C)CO)S(=O)(=O)c2ccc(-c3cncnc3)cc2O[C@H]1CN(C)C(=O)Cc1ccccc1	n	x	n	x	n	n
O=C(/C=C/c1ccc([N+](=O)[O-])s1)N1CCN(c2ccccc2)CC1	n	n	n	n	n	n
O=c1c2c3c(sc2nc(N2CCNCC2)n1CCc1ccccc1)CCCCC3	n	n	n	69	n	x
